# Article PMC7862700, “An all-to-all approach to the identification of sequence-specific readers for epigenetic DNA modifications on cytosine”
# Experiments:
# Test in all cases: DAPPL (digital affinity profiling via proximity ligation, sequencing); 10 mM Tris-HCl pH 7.5, 50 mM NaCl, 1 mM DTT, 4% glycerol, room temperature, 30 min; GST-TFs on glutathione beads, 16-mer random dsDNA library, 0.1% formaldehyde crosslink after washing; high values mean tight binding
# Conditions in all cases: protein: recombinant; tags: N-terminal GST; dsDNA, one strand shown
# ETV1 = ETV1 (Homo sapiens, UniProt P50549 1-477)
# How it was run: (§1)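 In yeast, human transcription factors were expressed with a GST fusion, then pulled down on glutathione beads and given DNA barcodes. Pooled with a tag-only sample, they were exposed to 200 nmole of a 16-mer random double-stranded DNA library (Tris/NaCl/DTT/glycerol buffer, room temperature, 30 min), washed, crosslinked with 0.1% formaldehyde, proximity-ligated using BsaI/T4 ligase for 1 h at 37 °C, PCR-amplified and read on an Illumina NextSeq500. Each hexamer's frequency of reads for a factor, divided by the matching frequency for the tag-only sample, gives the binding signal.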
# ERF = target: T1, ERF (Homo sapiens, UniProt P50548 1-548)
# T1 sequence: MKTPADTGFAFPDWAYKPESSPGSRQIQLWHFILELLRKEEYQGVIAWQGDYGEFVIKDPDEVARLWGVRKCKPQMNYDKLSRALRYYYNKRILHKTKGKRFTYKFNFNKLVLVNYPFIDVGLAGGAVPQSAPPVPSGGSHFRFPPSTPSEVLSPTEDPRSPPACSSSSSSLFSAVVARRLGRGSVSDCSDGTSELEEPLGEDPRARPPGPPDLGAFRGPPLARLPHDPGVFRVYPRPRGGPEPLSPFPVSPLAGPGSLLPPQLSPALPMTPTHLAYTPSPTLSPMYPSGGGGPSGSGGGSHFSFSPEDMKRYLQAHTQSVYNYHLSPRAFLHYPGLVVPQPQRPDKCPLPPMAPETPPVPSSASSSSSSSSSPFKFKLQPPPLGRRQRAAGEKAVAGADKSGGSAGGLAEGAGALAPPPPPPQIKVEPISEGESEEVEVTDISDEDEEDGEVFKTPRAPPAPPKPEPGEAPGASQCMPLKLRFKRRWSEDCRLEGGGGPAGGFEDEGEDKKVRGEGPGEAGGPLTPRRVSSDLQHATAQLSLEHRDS
# How it was run: as §1
# ETV3L = target: T2, ETV3L (Homo sapiens, UniProt Q6ZN32 1-361)
# T2 sequence: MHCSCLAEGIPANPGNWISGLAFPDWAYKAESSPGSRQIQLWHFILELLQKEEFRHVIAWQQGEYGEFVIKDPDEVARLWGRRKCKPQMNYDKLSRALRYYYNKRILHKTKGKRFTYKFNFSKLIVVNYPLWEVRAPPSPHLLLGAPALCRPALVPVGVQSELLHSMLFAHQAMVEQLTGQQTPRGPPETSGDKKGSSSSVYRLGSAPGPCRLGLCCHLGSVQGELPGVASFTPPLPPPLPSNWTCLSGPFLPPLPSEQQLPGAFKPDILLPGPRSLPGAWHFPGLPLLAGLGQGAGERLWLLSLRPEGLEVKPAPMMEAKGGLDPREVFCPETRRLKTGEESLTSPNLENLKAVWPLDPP
# How it was run: as §1
# ETS2 = target: T3, ETS2 (Homo sapiens, UniProt P15036 1-469)
# T3 sequence: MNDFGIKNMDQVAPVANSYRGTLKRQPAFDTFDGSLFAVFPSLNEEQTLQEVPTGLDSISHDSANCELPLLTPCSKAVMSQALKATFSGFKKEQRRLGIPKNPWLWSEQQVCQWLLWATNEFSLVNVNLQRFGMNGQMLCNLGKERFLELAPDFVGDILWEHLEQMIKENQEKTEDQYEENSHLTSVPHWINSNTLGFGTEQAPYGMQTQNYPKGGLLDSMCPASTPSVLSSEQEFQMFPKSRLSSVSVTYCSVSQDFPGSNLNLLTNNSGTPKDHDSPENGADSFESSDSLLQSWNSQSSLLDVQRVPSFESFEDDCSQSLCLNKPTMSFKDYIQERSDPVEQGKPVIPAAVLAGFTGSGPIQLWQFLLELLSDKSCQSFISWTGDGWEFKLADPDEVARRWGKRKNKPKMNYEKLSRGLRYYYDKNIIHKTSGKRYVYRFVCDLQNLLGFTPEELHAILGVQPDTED
# How it was run: as §1
# SPDEF = target: T4, SPDEF (Homo sapiens, UniProt O95238 1-335)
# T4 sequence: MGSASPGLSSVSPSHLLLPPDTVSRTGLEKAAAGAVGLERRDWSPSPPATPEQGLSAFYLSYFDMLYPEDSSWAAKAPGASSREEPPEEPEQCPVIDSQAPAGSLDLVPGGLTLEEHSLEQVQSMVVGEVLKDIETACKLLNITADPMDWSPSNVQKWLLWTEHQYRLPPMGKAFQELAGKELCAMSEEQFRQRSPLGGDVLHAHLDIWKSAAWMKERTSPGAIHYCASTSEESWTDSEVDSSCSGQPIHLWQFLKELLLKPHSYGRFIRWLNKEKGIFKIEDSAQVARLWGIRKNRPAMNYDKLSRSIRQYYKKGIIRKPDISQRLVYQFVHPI
# How it was run: as §1
# ETV7 = target: T5, ETV7 (Homo sapiens, UniProt Q9Y603 1-341)
# T5 sequence: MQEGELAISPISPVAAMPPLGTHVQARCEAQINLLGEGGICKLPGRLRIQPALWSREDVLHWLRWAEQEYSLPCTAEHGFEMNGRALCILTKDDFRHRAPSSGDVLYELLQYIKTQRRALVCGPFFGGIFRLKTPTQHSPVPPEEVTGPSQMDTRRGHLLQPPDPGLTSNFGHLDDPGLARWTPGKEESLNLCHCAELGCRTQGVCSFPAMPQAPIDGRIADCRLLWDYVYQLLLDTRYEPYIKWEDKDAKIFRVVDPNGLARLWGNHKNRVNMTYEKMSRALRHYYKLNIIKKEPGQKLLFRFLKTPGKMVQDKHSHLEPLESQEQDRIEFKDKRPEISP
# How it was run: as §1
# ELF5 = target: T6, ELF5 (Homo sapiens, UniProt Q9UKW6-2 1-255)
# T6 sequence: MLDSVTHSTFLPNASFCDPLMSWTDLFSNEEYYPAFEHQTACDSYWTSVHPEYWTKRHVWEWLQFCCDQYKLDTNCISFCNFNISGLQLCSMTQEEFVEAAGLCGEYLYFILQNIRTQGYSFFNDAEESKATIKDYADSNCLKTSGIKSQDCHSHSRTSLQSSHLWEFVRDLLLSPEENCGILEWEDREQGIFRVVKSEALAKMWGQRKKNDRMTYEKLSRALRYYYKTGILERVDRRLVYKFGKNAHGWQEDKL
# How it was run: as §1
# ETV3 = target: T7, ETV3 (Homo sapiens, UniProt P41162-2 1-143)
# T7 sequence: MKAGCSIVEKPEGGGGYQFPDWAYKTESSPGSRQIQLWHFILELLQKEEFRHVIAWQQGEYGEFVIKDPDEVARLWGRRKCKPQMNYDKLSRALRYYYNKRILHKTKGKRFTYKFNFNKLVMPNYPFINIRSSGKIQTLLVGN
# How it was run: as §1
# ETV6 = ETV6 (Homo sapiens, UniProt P41212 1-452)
# How it was run: as §1
# Chain of ETV1 (P50549 whole entry, the tested form may be a part): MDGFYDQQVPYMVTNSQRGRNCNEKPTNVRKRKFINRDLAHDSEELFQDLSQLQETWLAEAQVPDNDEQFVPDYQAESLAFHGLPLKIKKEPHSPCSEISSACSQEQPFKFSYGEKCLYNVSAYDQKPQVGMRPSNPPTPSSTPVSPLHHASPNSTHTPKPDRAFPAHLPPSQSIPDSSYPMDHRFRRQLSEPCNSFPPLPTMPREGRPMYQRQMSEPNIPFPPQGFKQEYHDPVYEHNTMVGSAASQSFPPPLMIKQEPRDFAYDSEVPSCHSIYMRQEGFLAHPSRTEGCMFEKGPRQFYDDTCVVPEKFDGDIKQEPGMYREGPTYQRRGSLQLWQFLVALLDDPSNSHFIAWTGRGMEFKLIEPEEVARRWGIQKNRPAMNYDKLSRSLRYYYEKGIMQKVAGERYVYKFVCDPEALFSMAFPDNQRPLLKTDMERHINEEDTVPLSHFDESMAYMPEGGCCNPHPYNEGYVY
# Chain of ETV6 (P41212 whole entry): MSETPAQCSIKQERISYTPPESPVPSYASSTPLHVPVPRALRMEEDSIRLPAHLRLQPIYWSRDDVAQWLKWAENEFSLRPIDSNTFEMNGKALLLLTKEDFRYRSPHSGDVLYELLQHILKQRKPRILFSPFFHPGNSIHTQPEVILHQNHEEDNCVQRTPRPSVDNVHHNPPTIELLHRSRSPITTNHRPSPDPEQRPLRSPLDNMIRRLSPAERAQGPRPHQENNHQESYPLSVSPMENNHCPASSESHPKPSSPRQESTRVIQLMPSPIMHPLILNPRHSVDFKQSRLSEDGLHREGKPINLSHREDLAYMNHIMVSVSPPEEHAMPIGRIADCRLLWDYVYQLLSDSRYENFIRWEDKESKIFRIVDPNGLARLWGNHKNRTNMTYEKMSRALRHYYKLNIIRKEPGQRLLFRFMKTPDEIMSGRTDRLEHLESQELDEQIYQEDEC
sequence,measurement,setting,value
TGCAAC,binding signal,ETV1,"1.4 fold enrichment (6-mer frequency, TF over GST control)"
same,binding signal,ERF,"1.31 fold enrichment (6-mer frequency, TF over GST control)"
same,binding signal,ETV3L,"1.28 fold enrichment (6-mer frequency, TF over GST control)"
same,binding signal,ETS2,"1.28 fold enrichment (6-mer frequency, TF over GST control)"
same,binding signal,SPDEF,"1.37 fold enrichment (6-mer frequency, TF over GST control)"
same,binding signal,ETV7,"1.19 fold enrichment (6-mer frequency, TF over GST control)"
same,binding signal,ELF5,"1.23 fold enrichment (6-mer frequency, TF over GST control)"
same,binding signal,ETV3,"1.32 fold enrichment (6-mer frequency, TF over GST control)"
same,binding signal,ETV6,"1.35 fold enrichment (6-mer frequency, TF over GST control)"
